The entries come from a sample that favours hits as a whole.
MARV entry inh = qHTS for inhibitors of binding or entry into cells for Marburg Virus; Marburg virus pseudotyped entry inhibition, cell reporter; Potency, µM (top dose mostly 37.8 µM), inactives show at the top dose activity change, negative = inhibition, usual class: inhibitors; actives 1.8% (n = 300,000); AID 540276, 2011; calls by dose curve; tested in HEK293 cells; also: potency is read from the fitted curve at half-maximal effect; % is scaled to controls: 0 for no effect and ±100 for the full control effect
CHX counter = Cycloheximide Counterscreen for Small Molecule Inhibitors of Shiga Toxin | max response, % | cell reporter, cycloheximide protein synthesis inhibition counterscreen | actives 12% (n = 300,000) | AID 2314, 2010; in the data active = max response mostly above about 13%, no sharp cut-off; inactive = mostly below about 14%; also: read at 38.3 µM for the half of the compounds with a filed dose; 0% is about no effect
LASV entry inh = qHTS for Inhibitors of binding or entry into cells for Lassa Virus; Lassa virus pseudotype entry inhibition, cell reporter; Potency, µM (doses to about 37.9 µM), inactives show top-dose activity change, negative = inhibition, usual class: inhibitors; actives 1.2% (n = 300,000); calls by dose curve; tested in HEK293 cells; also: potency is read from the fitted curve at half-maximal effect; % is scaled to controls: 0 for no effect and ±100 for the full control effect; nearly all actives have a fitted effect of over 50% in size
Shiga inhibitor = A qHTS for Small Molecule Inhibitors of Shiga Toxin; Vero cells, Shiga toxin protein synthesis inhibition reporter; inhibition, % at 38.7 µM; actives 9.2% (n = 290,000); AID 2315, 2010; in the data active = inhibition mostly above about 28%, no sharp cut-off; inactive = mostly below about 43%; also: 0% is about no effect
AMA1 RON2 block = qHTS for Inhibitors of AMA1-RON; Towards Development of Antimalarial Drug Lead: Primary Screen; AlphaScreen AMA1-biotinylated RON2 peptide binding; actives 0.2% (n = 360,000); Potency, µM (titrated, usually from 58.2 µM), for inactives: at the top dose activity change, negative = inhibition, hits mostly inhibitors; Plasmodium falciparum AMA1 (3D7) - RON2 peptide interaction; active = well fitted inhibition curve with a large enough effect; inconclusive = small, poorly fitted or top-dose-only effect; inactive = no such curve, though single readings can be large or run the other way;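 also: potency is read from the fitted curve at half-maximal effect; 0% = vehicle wells and -100% = peptide control; nearly all actives have a fitted effect of over 45% in size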
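AMA1 (3D7) with his tag at 25 nM final met compounds first, then biotinylated RON2 peptide at 25 nM; detection used donor plus acceptor beads, 10 µg/mL apiece, read by AlphaScreen after 30 min at room temperature.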
* hit, by the source's call; ? = inconclusive; nt = no result given; + = active, no number; [ ] = remark or other dose.

SMILES	MARV entry inh	CHX counter	LASV entry inh	Shiga inhibitor	AMA1 RON2 block
Cc1cc(C)cc(OCC(=O)Nc2nc(-c3cccnc3)cs2)c1	nt	-3	nt	-8	-1%
Cc1cccc(C)c1NC(=S)NC(=O)CCc1ccccc1	-21%	-2	?	1	26%
CC1(C(=O)NS(=O)(=O)c2ccccc2Cl)CCN1C(=O)c1ccccc1 (stereo not given)	nt	nt	nt	nt	-3%
COc1ccc(C(=O)N2c3ccccc3C=CC2C#N)cc1 (stereo not given)	-2%	11	?	-9	-2%
COc1cccc(NC(=O)COc2cc(O)c3c(c2)OC(C)(C)CC3=O)c1	nt	24*	nt	25	12%
CN(CC(=O)Nc1ccc(F)c(F)c1)S(=O)(=O)c1cccs1	12%[46.1 µM]	10	-5%	2	-6%
C(#CCN1CCCCC1)COCc1ccccc1	17%	17*	15%	58	-14%
Cc1sc(NC(=O)c2ccco2)c(C(c2cccnc2)N2CCC(C)CC2)c1C (stereo not given)	?	-4	21µM*	2	8%
COc1ccc(CCNC(=O)CCCCn2c(=O)c3ccccc3n(Cc3cccc(C)c3)c2=O)cc1OC	?	nt	0%[46.1 µM]	nt	nt
CCOC(=O)c1ccc(-c2ccc(C3Nc4ccccc4C(=O)N3O)o2)cc1 (stereo not given)	?	33*	?	145*	36%
Cc1cccc(OCCCC(=O)Nc2ccc(Br)cc2)c1	11µM*	1	-4%	5	33%
CS(=O)(=O)CCNCc1ccc(-c2ccc3ncnc(Nc4ccc(OCc5ccccc5)cc4)c3c2)o1	nt	nt	16µM*	nt	nt
O=C(NC1CCCC1)c1n[nH]c2ccccc12	nt	43*	nt	54	2%
NC(=O)CSc1nc(C2CC2)nc2sc3c(c12)CCCC3	nt	19*	nt	47*	4%
CN1CCC(NC(=O)NC2CCCCC2)CC1	1%[46.1 µM]	1	22%[46.1 µM]	4	0%
Cc1ccc(/C=C/c2nc3ccccc3c(=O)[nH]2)cc1	nt	54*	nt	71*	3%
Cc1cc(-n2c(C)cc(C(=O)CSc3nncn3C(C)C)c2C)no1	-2%	nt	2%	nt	1%
CCOC(=O)c1sc2ncnc(NCC(c3cccs3)N(C)C)c2c1C (stereo not given)	?	24*	16%	40	25%
Cc1cc(C)nc(CCNC(=O)c2cc(COc3ccc(F)cc3F)on2)n1	9%[46.1 µM]	-4	15%	-8	21%
CCCCCCn1cc(CN2CC(N3CCCCC3)CS2(=O)=O)nn1 (stereo not given)	nt	nt	nt	nt	37%
N#CCSc1nc2ccccc2c2nc3ccccc3n12	?	5	3%	+	19%
CC(=O)C1=C(O)C(=O)N(C)C1c1ccccc1[N+](=O)[O-] (stereo not given)	-5%[46.1 µM]	17*	5%[46.1 µM]	21	-4%
Cc1ccc(-c2nc3sc4c(c3c(=O)n2N)CCCC4)cc1	?	59*	?	38	3%
Cc1cccc(N(C)C(=O)c2cc3cc4ccc(C)cc4nc3o2)c1	?	39*	?	+	0%
CS(=O)(=O)Nc1ccc(C2=NN(S(=O)(=O)c3ccccc3)C(c3cccs3)C2)cc1 (stereo not given)	nt	-9	nt	14	-12%
SMILES	MARV entry inh	CHX counter	LASV entry inh	Shiga inhibitor	AMA1 RON2 block
CCN1CCN(C(=O)/C=C/c2cccc(Cl)c2)CC1	nt	15*	nt	23	-14%
O=C(NC1CCCc2ccccc21)c1ccccc1Br (stereo not given)	1%	-3	26%	-13	-7%
CSc1cccc(NC(=O)CN(C)S(=O)(=O)c2cnc[nH]2)c1	nt	10	nt	16	5µM*
CC1=C(N2CC2)C(=O)C(CO)=C(N2CC2)C1=O	?	nt	0.11µM*	nt	9%
O=C(Nc1ccc(F)c(Cl)c1)Nc1ccc(Cl)cn1	nt	-1	nt	14	18%
COc1cc(OC)c(NS(=O)(=O)c2c(C)nc3sc(C)cn3c2=O)cc1Cl	nt	nt	3%[46.1 µM]	nt	nt
Cc1ccc2nc(NCc3ccccc3)c(C=NCc3ccccc3)c(=O)n2c1	6%	2	-2%	14	14%
COc1cccc(C(=O)NC23CC4CC(CC(C4)C2)C3)c1	?	15*	1%[46.1 µM]	18	0%
COc1ccc(NC(=S)Nc2ccc(OCc3ccccc3)cc2)cc1OC	?	15	-11%	16	-11%
F[B-](F)(F)c1cnc2ccccc2c1	nt	nt	nt	nt	0%
CCOc1ccccc1NC(=O)C(=O)/C=C(\O)c1cc(OC)ccc1OC	-7%	-2	?	-8	13%
O=[N+]([O-])c1ccc(C2CC(c3ccccc3)=Nc3ccccc3S2)cc1 (stereo not given)	nt	57*	nt	67*	-22%
CCOc1ccc(CCNC(=O)COC(=O)C2CC2)cc1OCC	?	nt	-4%	nt	16%
O=C(Nc1ccc(F)cc1)Nc1ccccc1F	?	65*	-21%[46.1 µM]	109*	-1%
Cc1sc(NC(=O)C2C3CCC(O3)C2C(=O)O)nc1-c1ccc(CC(C)C)cc1 (stereo not given)	?	42*	2%	80*	-16%
O=c1c(Br)ccc(Br)cc1Br	4.5µM*	nt	?	nt	-2%
Cc1ccc2cc3cc(C(=O)NCCCN4CCc5ccccc5C4)oc3nc2c1	-35%	30*	?	35	-2%
Cc1nc(C)c(C(=O)Nc2ccccc2)s1	23%[46.1 µM]	8	15%	35	4%
N/C(=N\OC(=O)c1ccc2c(c1)OCO2)c1ccncc1	nt	35*	nt	44	-9%
CNC(=O)c1[nH]cnc1C(=O)Nc1ccc(Cl)cc1	nt	28*	nt	40	128%
CCOc1ccc2oc(C(=O)Nc3ccc(C)cn3)c(C)c2c1	nt	nt	nt	nt	-9%
O=C(CCCN1C(=O)C(=Cc2ccc3c(c2)OCO3)SC1=S)Nc1ccc(C(=O)O)c(O)c1	nt	nt	nt	nt	-19%
CCC1=NN(C(=O)c2cccnc2)C(O)(C(F)(F)F)C1 (stereo not given)	-11%	-2	-1%	14	14%
CCOC(=O)N(CC)c1ccc(C(O)(C(=O)OCC)C(F)(F)F)cc1 (stereo not given)	-7%	-2	10µM*	-9	7%
COc1ccccc1CN(Cc1nc2ccccc2c(=O)[nH]1)C(=O)Nc1cccc(C)c1	?	19*	-18%	44*	9%
SMILES	MARV entry inh	CHX counter	LASV entry inh	Shiga inhibitor	AMA1 RON2 block
CN(Cc1nccs1)C(=O)C1CCC(=O)N(CCCc2ccccc2)C1 (stereo not given)	nt	1	nt	7	4%
COc1cc(/C=N/Nc2nc(C)nc3c2cnn3-c2ccccc2)ccc1O	11µM*	-2	?	-2	-4%
COc1ccc(Cl)cc1NC(=O)Nc1ccccc1C(N)=O	nt	8	nt	-9	-2%
O=C(O)CC1SC(N/N=C/c2ccc(Br)cc2)NC1=O (stereo not given)	10%	44*	7%	79*	67%
Cc1cc2ncc(-c3cccs3)nc2cc1C	nt	51*	nt	101*	41%
O=C(NCc1nc2ccccc2[nH]1)c1ccccc1F	0%[46.1 µM]	33*	?	72*	-10%
CC1Cc2cc(/C(O)=C3/C(=O)C(=O)N(CC4CCCO4)C3c3ccco3)ccc2O1 (stereo not given)	16%	41*	17%	74*	-10%
